Screens as filed in PubChem BioAssay.
The list is not random: actives were taken first. Their share in the collection is about 3.5%.
GPR151 ag = human GPR151 activation; Q8TDV0; PathHunter beta-arrestin GPR151 cells, luminescence; activation, % at 11.2 µM; hit rate 1% among 650,000; AID 1508602; in the data active means activation above about 4.9%
FBW7 act = activators of human E3 ligase FBW7; Q969H0; AlphaScreen FBW7–phospho-cyclin E peptide binding, activator screen; normalized activity (activation), % at 26.1 µM; hit rate 0.13% among 650,000; in the data active means normalized activity above about 1.9%;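 further: purified mutant Fbw7 with reduced substrate affinity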
Target sequence (Q969H0 whole entry, looked up): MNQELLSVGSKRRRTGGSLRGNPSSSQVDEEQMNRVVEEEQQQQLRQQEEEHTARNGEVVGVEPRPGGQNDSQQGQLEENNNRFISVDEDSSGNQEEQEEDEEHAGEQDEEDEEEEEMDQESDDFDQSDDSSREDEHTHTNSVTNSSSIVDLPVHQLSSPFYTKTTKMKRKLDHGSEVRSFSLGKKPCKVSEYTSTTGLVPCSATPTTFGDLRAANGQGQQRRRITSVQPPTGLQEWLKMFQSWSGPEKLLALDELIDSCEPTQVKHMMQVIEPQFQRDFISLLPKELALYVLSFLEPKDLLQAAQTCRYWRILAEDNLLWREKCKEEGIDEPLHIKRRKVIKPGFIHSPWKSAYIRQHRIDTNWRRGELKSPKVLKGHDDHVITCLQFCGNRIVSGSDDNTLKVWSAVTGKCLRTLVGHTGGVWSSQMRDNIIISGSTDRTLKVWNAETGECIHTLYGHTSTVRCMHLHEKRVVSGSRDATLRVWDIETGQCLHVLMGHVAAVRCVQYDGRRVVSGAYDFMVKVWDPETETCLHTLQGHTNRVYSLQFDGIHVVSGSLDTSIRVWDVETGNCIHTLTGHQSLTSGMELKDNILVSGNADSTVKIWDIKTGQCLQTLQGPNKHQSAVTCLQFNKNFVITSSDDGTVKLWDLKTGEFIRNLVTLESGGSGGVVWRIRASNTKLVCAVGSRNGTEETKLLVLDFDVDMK
TEAD-YAP inh = TEAD-YAP interaction inhibition; HEK-TIYL cells, TEAD-Gal4/YAP UAS-luciferase luminescence; inhibition, % at 9.12 µM; hit rate 1.4% among 640,000; in the data active means inhibition above about 32%
MITF inh = blocks human microphthalmia-associated transcription factor. O75030. AlphaScreen MITF homodimerization, bead proximity signal. inhibition, % at 2.6 µM. hit rate 0.91% among 650,000. AID 1259374; in the data active means inhibition above about 50%
Large screens that a line does not name were inactive.

Cc1cnc(NC(=O)c2ccccc2C(F)(F)F)s1	none
COc1ccccc1-n1c(SCCN2CCOCC2)nc2c(sc(=S)n2Cc2ccccc2)c1=O	none
COc1cc(C(=O)Nc2cccc([N+](=O)[O-])c2)cc(OC)c1OC	none
CC1=CC(C)(C)N2C(=O)C(=O)c3cc(OS(=O)(=O)c4ccc(C)cc4)cc1c32	none
CN1CCN(c2cc(-c3ccncc3)nc(-c3ccncc3)n2)CC1	TEAD-YAP inh 38
Cc1ccc(C(Nc2ccccn2)c2ccc3cccnc3c2O)s1 (centres undefined)	TEAD-YAP inh 81.0
COC(=O)c1ccc(Cl)c(NS(=O)(=O)c2ccc(OC)c(Cl)c2)c1	none
CC(=O)N1CCN(C2=NC(=O)/C(=C\c3ccccc3OC(C)C)S2)CC1	none
Cc1ccc(NC(=O)c2ccc(Cl)cc2[N+](=O)[O-])nc1	TEAD-YAP inh 41.4
CCCC(=O)Oc1c(Sc2ccccc2[N+](=O)[O-])c(C)nn1C(C)(C)C	TEAD-YAP inh 34.3
O=C(c1cc([N+](=O)[O-])ccc1N1CCCCC1)N1CCN(c2ccccc2)CC1	TEAD-YAP inh 48
Cc1cnc(Nc2ccc(N3CCNCC3)cc2)cc1Nc1ccccc1C(N)=O	TEAD-YAP inh 33
COc1ccc(NC(=O)c2cc(-c3ccccc3F)no2)cc1OC	none
Oc1ccc(CNc2ccc(Cl)cn2)c2cccnc12	TEAD-YAP inh 54
CS(=O)(=O)c1cccc(N2CCN(CC3CC3)C2=O)c1	none
O=C(COc1ccc(Br)cc1Cl)Nc1nccs1	TEAD-YAP inh 92
CCN(CC)S(=O)(=O)c1ccc(OC)c(NC(=O)C2c3ccccc3Oc3ccccc32)c1	none
COc1cc(CNC(=O)c2ccc3ccccc3n2)cc(OC)c1OC	TEAD-YAP inh 45
COc1cc(C(=O)Nc2ccc(I)cc2)cc(OC)c1OC	TEAD-YAP inh 35
O=C(Nc1cccc(-c2nc3ccccc3s2)c1)c1ccccc1	none
COc1cccc(CNC(=O)c2cc3c(C)nc4ccccc4c3o2)c1	none
O=S(=O)(NCC1(c2ccc(F)cc2)CC1)c1ccc(F)cc1	none
O=C(Cc1ccc(Cl)cc1)N1CCN(c2ccccc2F)CC1	none
C=CCc1ccc(OCc2ccc(CN)cc2)c(OC)c1	none
COCCNc1nc(-c2cc(OC)c(OC)c(OC)c2)nc2ccccc12	TEAD-YAP inh 32.1
Cc1ccccc1CN1CCN(C(=O)c2cccs2)CC1	none
O=C(/C=C/Nc1ccccc1Br)c1ccccn1	TEAD-YAP inh 92
CNC(=O)c1c(NC(=O)c2ccc(C(C)(C)C)cc2)sc(C)c1C	none
COc1cc(C=O)ccc1OCCc1ccccc1	TEAD-YAP inh 33
O=C(CSc1nc2[nH]ncc2c(=O)n1-c1ccccc1)Nc1ccc([N+](=O)[O-])cc1Cl	none
c1ccc(N2CCN(c3nc(NC4CC4)c4ncn(-c5ccsc5)c4n3)CC2)nc1	TEAD-YAP inh 49
Cn1nc(CC(=O)Nc2c(F)cccc2F)c2ccccc2c1=O	TEAD-YAP inh 41
CCOc1ccc(Nc2c(C(=O)N3CCOCC3)cnc3ccccc23)cc1	TEAD-YAP inh 42
O=C(Nc1ccc(-c2nc3ccccc3s2)cc1)C(F)(F)F	TEAD-YAP inh 67.4
CC(C)c1ccc2oc(-c3cccc(N)c3)nc2c1	TEAD-YAP inh 65
CCCCS(=O)(=O)NCc1ccc(S(N)(=O)=O)cc1	none
NC(=S)/N=C1\CCN(c2cccc(C(F)(F)F)c2)N1	TEAD-YAP inh 35
Cc1cccc(Nc2nc(N)nc(C3CCCCC3=O)n2)c1 (centres undefined)	none
O=C(NNS(=O)(=O)c1cccc([N+](=O)[O-])c1)c1cccc(I)c1	none
CN1CCC(=NNC(=O)c2cc(O)c(O)c(O)c2)CC1	MITF inh 83
CCN(CC)C(=O)C1CCCN(c2nc(Nc3ccc(NC(C)=O)cc3)c3ncn(C(C)C)c3n2)C1 (centres undefined)	TEAD-YAP inh 46
